PfGluPho inh: PfG6PD (Plasmodium falciparum) enzyme inhibition | PfGluPho enzyme, NADPH resazurin-diaphorase fluorescence | inhibition, % at 20 µM | 350,000 tested, 0.78% active | AID 504690;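 active = inhibition reaching at least a set limit at 20 µM in the primary screen, cut at about 59% in these data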;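 note: 0% = DMSO wells with substrate and 100% = DMSO wells lacking glucose-6-phosphate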
Yeast superoxide: caloric restriction mimetics inhibiting age-related superoxide in yeast. S. cerevisiae aged cells, superoxide DHE fluorescence; hits give low values. superoxide response (% of plate mean), % at 10 µM. 330,000 tested, 0.18% active. AID 2690;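 active = superoxide response under a set limit, about three screen SD below normal, cut at about 65% in these data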;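 note: yeast aged for seven days with compound at 30 °C before DHE staining; 100% = average MFI of all compound-treated wells on the plate with controls excluded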
PfM18AAP inh-1: PfM18AAP enzyme inhibition. recombinant PfM18AAP, H-Glu-NHMec fluorogenic cleavage. inhibition, % at 7.35 µM. 290,000 tested, 1.2% active;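 active = inhibition above the campaign mean inhibition over all tested compounds plus 3 SD, cut at about 28% in these data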;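 note: 0% = plate median of test compound wells and 100% = 2 mM ZnCl2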
APOBEC3G inh: inhibitors of human APOBEC3G DNA deaminase; recombinant A3G, ssDNA deamination FAM/TAMRA fluorescence; inhibition, % at 20 µM; 330,000 tested, 0.28% active; AID 493012;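 active = inhibition of at least 40% at 20 µM, with no more than 30% in the related APOBEC3A deaminase screen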;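 note: plate controls were DMSO wells with A3G for no effect and wells lacking A3G enzyme for full effect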
Target sequence (Q9HC16 whole entry, looked up): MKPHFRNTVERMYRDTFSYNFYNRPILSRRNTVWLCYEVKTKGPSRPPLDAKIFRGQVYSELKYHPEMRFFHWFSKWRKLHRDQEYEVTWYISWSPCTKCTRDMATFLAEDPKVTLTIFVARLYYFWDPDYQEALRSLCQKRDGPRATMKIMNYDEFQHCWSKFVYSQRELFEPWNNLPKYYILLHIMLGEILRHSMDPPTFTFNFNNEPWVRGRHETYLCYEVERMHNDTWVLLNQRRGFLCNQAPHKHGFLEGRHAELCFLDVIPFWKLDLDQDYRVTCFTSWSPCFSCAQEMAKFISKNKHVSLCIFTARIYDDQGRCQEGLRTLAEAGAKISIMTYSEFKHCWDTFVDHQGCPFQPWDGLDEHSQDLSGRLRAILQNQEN
A3A deaminase: blocks human APOBEC3A ssDNA deamination. P31941. recombinant A3A, FAM/TAMRA ssDNA deamination fluorescence. inhibition, % at 20 µM. 330,000 tested, 0.41% active. AID 493011;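 active = at least 40% inhibition at 20 µM here, with at most 30% in a related deaminase screen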;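 note: plate controls were A3A with DMSO for no effect and wells lacking A3A enzyme for full effect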
Target sequence (P31941 whole entry, looked up): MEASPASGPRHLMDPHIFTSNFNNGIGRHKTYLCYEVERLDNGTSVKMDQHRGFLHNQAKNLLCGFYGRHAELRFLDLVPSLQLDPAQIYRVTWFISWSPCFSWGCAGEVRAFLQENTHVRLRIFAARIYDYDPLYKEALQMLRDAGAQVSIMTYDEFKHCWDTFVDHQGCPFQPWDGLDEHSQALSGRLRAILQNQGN
PfM18AAP inh-2: confirmation of Plasmodium falciparum M18 aspartyl aminopeptidase inhibitors; recombinant PfM18AAP, H-Glu-NHMec fluorogenic cleavage; inhibition, % at 7.35 µM; 2,400 tested, 28% active; shares compounds with PfM18AAP inh-1;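 active = mean inhibition over replicate wells above the hit cutoff set for the earlier primary screen, cut at about 29% in these data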;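 note: 0% = median of test compound wells and 100% = 2 mM ZnCl2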
CTSL1 confirm: counter-screen for PFM18AAP inhibitors: confirmation of human cathepsin L inhibitors | 2,400 tested, under 10 active | shares compounds with PfM18AAP inh-1 | purified cathepsin L1, Z-Leu-Arg-MCA fluorescence | inhibition, % at 5.96 µM | AID 2178;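 active = average inhibition across replicates above the hit cutoff set in the earlier primary screen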;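 note: 0% = median of test compound wells and 100% = Z-Phe-Ala-diazomethylketone 1 µM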
A3G conf: confirmation of human APOBEC3G DNA deaminase inhibitors; recombinant A3G ssDNA deaminase, UDG/FAM-TAMRA fluorescence; 890 tested, 72% active; inhibition, % at 20 µM; shares compounds with APOBEC3G inh;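 active = inhibition reaching a set limit in any replicate at 20 µM, the limit being 80% of the first screen's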
UDG A3G counter: counter-screen for APOBEC3G inhibitors: E. coli UDG; shares compounds with APOBEC3G inh; AID 504715; 710 tested, under 10 active; inhibition, % at 20 µM; UDG counterscreen, FAM/TAMRA oligo fluorescence;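 active = compounds giving 40% or more inhibition at 20 µM in any one of the three replicates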;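 note: plate controls were DMSO wells with UDG and oligo for no effect and DMSO wells lacking both for full effect; inhibitors lower the FAM signal released by uracil excision and alkaline cleavage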
PfG6PD confirm: PfG6PD inhibition, single-dose confirmed | 2,400 tested, 34% active | inhibition, % at 20 µM | recombinant PfGluPho, NADPH-diaphorase-resazurin fluorescence | shares compounds with PfGluPho inh;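 active = inhibition of at least 50% at 20 µM in any single replicate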;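 note: 0% = DMSO with substrate and 100% = DMSO lacking glucose-6-phosphate substrate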
Diaphorase 10uM: inhibits diaphorase or oxidizes, flagging false PfG6PD hits. 820 tested, 39% active. inhibition, % at 20 µM. AID 504862. shares compounds with PfGluPho inh. diaphorase-coupled resazurin reduction, fluorescence, NADPH 10 uM;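 active = average inhibition reaching 50% or more with the compound at 20 µM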;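 note: resorufin red fluorescence formed as diaphorase reduces resazurin using NADPH; 0% = DMSO with enzyme and 100% = DMSO without enzyme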
Diaph ctr 30uM: counter-screen for P. falciparum G6PD inhibitors: diaphorase inhibitors, oxidizers | inhibition, % at 20 µM | Diaphorase/resazurin coupled assay, resorufin fluorescence, 30 uM NADPH | 820 tested, 29% active | shares compounds with PfGluPho inh;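 active = inhibition averaging 50% or more, tested at 20 µM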;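 note: 0% = DMSO with enzyme and 100% = DMSO wells lacking diaphorase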
An asterisk follows results filed as active; . = not tested or not shown. Most compounds without a hit are left out; they make up all but 2.4% or so of the library.

SMILES | PfGluPho inh | Yeast superoxide | PfM18AAP inh-1 | APOBEC3G inh | A3A deaminase | PfM18AAP inh-2 | CTSL1 confirm | PfG6PD confirm | others
CCCN1C(=O)c2ccc(C(=O)Nc3ccccc3C(=O)O)cc2C1=O | -17.8 | 132.5 | -9.7 | -4.4 | 1.3 | . | . | .
C[C@@H]1CN([C@@H](C)CO)C(=O)CCCn2nncc2CO[C@H]1CN(C)C(=O)c1ccc2ccn(C)c2c1 | 8.1 | . | . | . | . | . | . | .
Cc1ccc(-c2cn3c(=S)[nH]nc3s2)cc1 | 65.0* | 96.7 | 64.0* | 79.7* | 3.2 | 46.0* | 1.4 | 37.9 | A3G conf=66.1*;UDG A3G counter=-3.6
Cc1cc(C)n2c(=S)[nH]nc2n1 | 71.0* | 102.3 | 81.3* | 91.8* | -2.6 | 71.8* | 2.2 | 19.6 | A3G conf=90.3*;UDG A3G counter=-4.1
Cc1nnc(N/N=C\c2ccc(-c3cccc(C(=O)O)c3)o2)n1N | 71.0* | 113.8 | 51.4* | 0.8 | 8.4 | 4.6 | -1.9 | 52.4* | Diaphorase 10uM=25.4;Diaph ctr 30uM=18.2
C=CCc1c(C)[nH]c2c(OC)cccc2c1=S | 62.0* | 93.6 | 38.5* | -4.5 | -5.9 | 12.6 | 0.7 | 36.2
CC1CCCCN1C(=O)COC(=O)/C=C/c1ccc2ccccc2n1 (stereo unspecified) | -2.8 | 93.0 | 1.8 | -4.0 | 0.7 | . | . | .
O=c1cc(CN2CCN(Cc3ccc(F)cc3)C(CCO)C2)[nH]c2ccccc12 (stereo unspecified) | -4.7 | 95.8 | 8.0 | -4.0 | -6.5 | . | . | .
Oc1c(Br)cc(/C=N/Nc2nncc3ccccc23)cc1Br | 62.7* | 92.0 | 33.3* | -8.2 | -2.8 | 10.5 | 4.3 | -10.7
Cc1cc(C(=O)CSc2nc3ccc(Cl)cc3[nH]2)c(C)n1Cc1ccco1 | 26.8 | 104.8 | . | 1.4 | 5.0 | . | . | .
O=C(NC1CC1)C(=O)c1c[nH]c2ccccc12 | 3.1 | 99.5 | -6.8 | 5.3 | -3.7 | . | . | .
Cc1ccc(-c2n[nH]c(=S)n2C)cc1 | 17.8 | . | 18.8 | . | . | . | . | .
CCC(C(=O)NCCCN1CCN(C)CC1)n1nc(C)n2c(cc3occc32)c1=O (stereo unspecified) | 9.9 | 97.6 | -2.9 | -7.8 | -6.5 | . | . | .
CN(C)c1ccc(NC(=S)c2ccc3ccccc3n2)cc1 | 66.6* | 94.7 | 34.6* | 39.9 | -3.8 | 22.4 | -3.8 | 37.0
COc1cc(/C=N/N2C(C)CCCC2C)cc(OC)c1O (stereo unspecified) | 84.4* | 115.1 | 39.2* | 8.4 | -0.3 | -31.4 | -7.8 | 18.2
CC(NCC1(N2CCOCC2)CCCCC1)C(=O)Nc1ccc(Cl)cc1Cl (stereo unspecified) | -1.3 | 113.3 | 0.5 | -8.0 | -5.1 | . | . | .
COC(=O)Cc1sc(-c2ccccn2)nc1-c1ccccc1 | 62.8* | 95.4 | 32.6* | 48.8* | 1.9 | 24.4 | 0.5 | 22.6 | A3G conf=41.3*;UDG A3G counter=1.9
N#Cc1c(/N=C/C=C/c2ccccc2)sc2c1CCCC2 | 59.7* | 103.7 | 34.9* | 26.7 | 0.0 | -34.9 | 3.4 | 16.0
COCCOC(=O)c1c(C)n(C)c2ccc(OC(=O)c3c(OC)cccc3OC)cc12 | 59.5* | 98.3 | 36.1* | 27.5 | 2.3 | -12.7 | -7.5 | 25.6
Cc1nnc(N/N=C/c2ccc(-c3ccc(Br)cc3)o2)n1N | 61.0* | 88.5 | 50.8* | -7.4 | -0.8 | 3.2 | 2.5 | 48.3
N#Cc1cc2c(N)c(C(=O)Nc3ccccc3)sc2nc1N | . | 97.5 | 17.9 | 16.1 | -2.7 | . | . | .
Cc1[nH]c(=S)c(C#N)c(C)c1CCC#N | 68.8* | 105.5 | 38.0* | 64.6* | -5.0 | 37.2* | 0.5 | 50.7* | A3G conf=90.2*;UDG A3G counter=-4.8;Diaphorase 10uM=10.6;Diaph ctr 30uM=-3.1

High-throughput results: PubChem BioAssay, several laboratories
